# Measurements: article PMC7862700, “An all-to-all approach to the identification of sequence-specific readers for epigenetic DNA modifications on cytosine”
# Experiments:
# Assay in all cases: DAPPL (digital affinity profiling via proximity ligation, sequencing); 10 mM Tris-HCl pH 7.5, 50 mM NaCl, 1 mM DTT, 4% glycerol, room temperature, 30 min; GST-TFs on glutathione beads, 16-mer random dsDNA library, 0.1% formaldehyde crosslink after washing; high values mean tight binding
# [1] = biological target: T1, FLI1 (Homo sapiens, UniProt Q01543 1-452); settings: protein: recombinant; tags: N-terminal GST; dsDNA, one strand shown
# T1 sequence: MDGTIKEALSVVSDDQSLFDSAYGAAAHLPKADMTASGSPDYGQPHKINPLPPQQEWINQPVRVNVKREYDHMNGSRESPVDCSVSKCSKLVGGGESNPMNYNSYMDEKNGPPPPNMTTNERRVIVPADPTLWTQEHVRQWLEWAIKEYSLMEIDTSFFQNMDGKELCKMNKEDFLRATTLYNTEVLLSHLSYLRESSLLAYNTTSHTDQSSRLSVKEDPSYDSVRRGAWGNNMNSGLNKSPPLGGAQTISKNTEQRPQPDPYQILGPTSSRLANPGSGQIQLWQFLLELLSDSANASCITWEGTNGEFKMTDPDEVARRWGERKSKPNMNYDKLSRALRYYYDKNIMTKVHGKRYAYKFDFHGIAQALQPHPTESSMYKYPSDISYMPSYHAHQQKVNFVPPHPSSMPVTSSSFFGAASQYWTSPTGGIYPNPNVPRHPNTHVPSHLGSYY
# Method in brief: (§1)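 Beads coated with glutathione captured GST-fused human transcription factors that had been expressed in yeast, and the factors were then given DNA barcodes and pooled with a tag-only sample. The pools were incubated with 200 nmole of a random double-stranded 16-mer DNA library in Tris/NaCl/DTT/glycerol buffer for 30 min at room temperature, washed, crosslinked with 0.1% formaldehyde and proximity-ligated with BsaI/T4 ligase at 37 °C for 1 h. PCR amplification and Illumina NextSeq500 sequencing came last. Binding signal is each hexamer's read frequency for a factor divided by its frequency for the tag-only sample.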
# [2] = biological target: T2, ELK1 (Homo sapiens, UniProt P19419 1-428); settings: protein: recombinant; tags: N-terminal GST; dsDNA, one strand shown
# T2 sequence: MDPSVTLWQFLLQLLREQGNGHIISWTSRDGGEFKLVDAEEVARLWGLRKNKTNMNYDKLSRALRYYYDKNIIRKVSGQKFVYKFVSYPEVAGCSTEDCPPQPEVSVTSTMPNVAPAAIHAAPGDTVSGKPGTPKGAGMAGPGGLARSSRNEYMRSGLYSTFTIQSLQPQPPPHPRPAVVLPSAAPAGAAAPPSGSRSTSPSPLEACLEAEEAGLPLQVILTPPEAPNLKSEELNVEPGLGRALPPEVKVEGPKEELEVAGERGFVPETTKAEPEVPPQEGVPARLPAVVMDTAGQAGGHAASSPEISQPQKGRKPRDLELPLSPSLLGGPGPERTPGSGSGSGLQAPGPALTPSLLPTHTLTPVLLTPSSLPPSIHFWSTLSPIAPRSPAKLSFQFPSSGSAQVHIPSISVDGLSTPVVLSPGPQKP
# Method in brief: as §1
# [3] = biological target: T3, GABPA (Homo sapiens, UniProt Q06546 1-454); settings: protein: recombinant; tags: N-terminal GST; dsDNA, one strand shown
# T3 sequence: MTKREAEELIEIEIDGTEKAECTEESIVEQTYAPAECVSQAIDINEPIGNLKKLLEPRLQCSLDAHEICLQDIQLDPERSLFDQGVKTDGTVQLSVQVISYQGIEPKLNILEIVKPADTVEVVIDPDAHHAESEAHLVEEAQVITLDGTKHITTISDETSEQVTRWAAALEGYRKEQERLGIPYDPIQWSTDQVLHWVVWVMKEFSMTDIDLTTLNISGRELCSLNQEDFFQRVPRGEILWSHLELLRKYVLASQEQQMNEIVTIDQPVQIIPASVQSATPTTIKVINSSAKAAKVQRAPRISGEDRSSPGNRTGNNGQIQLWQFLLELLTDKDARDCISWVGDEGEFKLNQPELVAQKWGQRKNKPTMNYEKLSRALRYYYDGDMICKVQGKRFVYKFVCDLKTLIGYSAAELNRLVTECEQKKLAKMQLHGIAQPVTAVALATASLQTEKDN
# Method in brief: as §1
# [4] = biological target: T4, ERG (Homo sapiens, UniProt P11308 1-479); settings: protein: recombinant; tags: N-terminal GST; dsDNA, one strand shown
# T4 sequence: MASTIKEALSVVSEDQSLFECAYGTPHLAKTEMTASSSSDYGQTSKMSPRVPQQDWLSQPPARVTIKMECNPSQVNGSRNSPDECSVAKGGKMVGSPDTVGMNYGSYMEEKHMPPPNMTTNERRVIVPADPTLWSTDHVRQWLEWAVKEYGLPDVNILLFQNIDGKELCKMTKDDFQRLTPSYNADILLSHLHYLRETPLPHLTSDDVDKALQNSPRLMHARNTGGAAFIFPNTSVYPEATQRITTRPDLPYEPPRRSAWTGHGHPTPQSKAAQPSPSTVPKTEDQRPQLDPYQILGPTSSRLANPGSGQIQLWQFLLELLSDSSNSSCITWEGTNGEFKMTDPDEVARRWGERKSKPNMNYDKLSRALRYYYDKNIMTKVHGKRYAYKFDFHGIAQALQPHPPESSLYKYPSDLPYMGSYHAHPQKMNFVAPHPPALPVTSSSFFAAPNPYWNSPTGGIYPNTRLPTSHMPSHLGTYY
# Method in brief: as §1
# [5] = biological target: ELF1 (Homo sapiens, UniProt P32519 1-619); settings: protein: recombinant; tags: N-terminal GST; dsDNA, one strand shown
# Chain of ELF1 (P32519 whole entry): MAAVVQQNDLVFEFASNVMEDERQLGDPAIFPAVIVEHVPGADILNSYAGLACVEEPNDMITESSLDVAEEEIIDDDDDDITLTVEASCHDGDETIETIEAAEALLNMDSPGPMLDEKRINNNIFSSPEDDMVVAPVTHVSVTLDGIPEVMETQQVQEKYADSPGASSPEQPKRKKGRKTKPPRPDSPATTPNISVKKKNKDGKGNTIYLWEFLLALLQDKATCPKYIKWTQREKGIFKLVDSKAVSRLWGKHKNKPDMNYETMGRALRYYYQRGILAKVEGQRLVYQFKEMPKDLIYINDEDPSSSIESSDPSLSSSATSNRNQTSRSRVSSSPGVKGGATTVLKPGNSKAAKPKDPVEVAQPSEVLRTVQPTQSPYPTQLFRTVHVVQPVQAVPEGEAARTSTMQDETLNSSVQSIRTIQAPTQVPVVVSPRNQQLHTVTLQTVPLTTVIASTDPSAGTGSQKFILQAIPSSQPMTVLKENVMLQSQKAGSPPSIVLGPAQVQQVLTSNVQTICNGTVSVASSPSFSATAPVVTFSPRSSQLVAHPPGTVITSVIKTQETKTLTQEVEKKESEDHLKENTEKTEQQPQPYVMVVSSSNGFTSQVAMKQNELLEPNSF
# Method in brief: as §1
# [6] = biological target: T5, EHF (Homo sapiens, UniProt Q9NZC4 1-300); settings: protein: recombinant; tags: N-terminal GST; dsDNA, one strand shown
# T5 sequence: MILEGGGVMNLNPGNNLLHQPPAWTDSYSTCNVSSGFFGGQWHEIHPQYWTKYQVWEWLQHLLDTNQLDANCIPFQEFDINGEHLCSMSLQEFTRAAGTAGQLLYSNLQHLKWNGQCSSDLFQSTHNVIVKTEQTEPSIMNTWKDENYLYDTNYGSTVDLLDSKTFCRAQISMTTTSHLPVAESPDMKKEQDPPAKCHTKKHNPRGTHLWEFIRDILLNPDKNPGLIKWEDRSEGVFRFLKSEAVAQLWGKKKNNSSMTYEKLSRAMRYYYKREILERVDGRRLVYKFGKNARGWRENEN
# Method in brief: as §1
# [7] = biological target: SPI1 (Homo sapiens, UniProt P17947 1-270); settings: protein: recombinant; tags: N-terminal GST; dsDNA, one strand shown
# Method in brief: as §1
# [8] = biological target: SPIB (Homo sapiens, UniProt Q01892 1-262); settings: protein: recombinant; tags: N-terminal GST; dsDNA, one strand shown
# Chain of SPIB (Q01892 whole entry): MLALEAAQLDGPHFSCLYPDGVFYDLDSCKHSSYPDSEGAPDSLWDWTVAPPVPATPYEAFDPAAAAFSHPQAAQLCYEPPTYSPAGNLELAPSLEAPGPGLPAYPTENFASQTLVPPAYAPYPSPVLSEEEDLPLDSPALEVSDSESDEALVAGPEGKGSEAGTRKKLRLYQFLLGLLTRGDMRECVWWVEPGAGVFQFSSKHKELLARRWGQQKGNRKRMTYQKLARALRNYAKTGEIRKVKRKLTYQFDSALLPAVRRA
# Method in brief: as §1
# [9] = biological target: T6, ELK3 (Homo sapiens, UniProt P41970 1-407); settings: protein: recombinant; tags: N-terminal GST; dsDNA, one strand shown
# T6 sequence: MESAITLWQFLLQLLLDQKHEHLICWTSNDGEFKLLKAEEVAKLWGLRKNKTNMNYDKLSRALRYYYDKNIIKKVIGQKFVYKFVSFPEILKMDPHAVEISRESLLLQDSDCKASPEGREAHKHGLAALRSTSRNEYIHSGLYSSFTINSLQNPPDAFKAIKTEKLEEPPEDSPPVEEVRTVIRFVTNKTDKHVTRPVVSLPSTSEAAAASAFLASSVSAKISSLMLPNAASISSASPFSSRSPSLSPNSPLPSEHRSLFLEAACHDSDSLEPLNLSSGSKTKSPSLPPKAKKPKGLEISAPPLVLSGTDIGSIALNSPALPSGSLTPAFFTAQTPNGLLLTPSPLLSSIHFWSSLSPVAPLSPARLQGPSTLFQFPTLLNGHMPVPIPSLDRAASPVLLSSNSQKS
# Method in brief: as §1
# [10] = biological target: T7, FEV (Homo sapiens, UniProt Q99581 1-238); settings: protein: recombinant; tags: N-terminal GST; dsDNA, one strand shown
# T7 sequence: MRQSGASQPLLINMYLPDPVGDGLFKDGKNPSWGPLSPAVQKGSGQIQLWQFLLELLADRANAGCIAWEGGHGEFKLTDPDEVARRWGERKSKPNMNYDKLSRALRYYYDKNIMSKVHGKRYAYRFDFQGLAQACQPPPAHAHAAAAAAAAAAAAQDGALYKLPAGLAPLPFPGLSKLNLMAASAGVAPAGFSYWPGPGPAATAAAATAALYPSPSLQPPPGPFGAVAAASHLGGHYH
# Method in brief: as §1
# [11] = biological target: ETV5 (Homo sapiens, UniProt P41161 1-510); settings: protein: recombinant; tags: N-terminal GST; dsDNA, one strand shown
# Chain of ETV5 (P41161 whole entry): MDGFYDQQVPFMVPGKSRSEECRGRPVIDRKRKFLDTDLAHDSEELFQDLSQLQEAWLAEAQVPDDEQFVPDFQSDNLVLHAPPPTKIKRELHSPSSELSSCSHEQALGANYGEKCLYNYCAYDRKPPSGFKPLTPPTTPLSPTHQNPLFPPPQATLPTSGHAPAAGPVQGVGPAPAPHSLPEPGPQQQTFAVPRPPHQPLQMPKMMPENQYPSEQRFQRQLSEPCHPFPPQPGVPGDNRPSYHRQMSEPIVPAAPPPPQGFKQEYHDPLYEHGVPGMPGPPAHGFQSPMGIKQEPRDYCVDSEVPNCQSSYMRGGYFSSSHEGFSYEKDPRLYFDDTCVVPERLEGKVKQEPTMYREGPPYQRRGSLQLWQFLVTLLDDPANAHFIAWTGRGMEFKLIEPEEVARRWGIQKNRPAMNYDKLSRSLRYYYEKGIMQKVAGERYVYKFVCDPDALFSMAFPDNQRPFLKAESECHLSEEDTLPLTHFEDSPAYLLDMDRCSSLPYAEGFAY
# Method in brief: as §1
# [12] = biological target: HSF1 (Homo sapiens, UniProt Q00613 1-529); settings: protein: recombinant; tags: N-terminal GST; chain copies: 3; dsDNA, one strand shown
# Chain of HSF1 (Q00613 whole entry): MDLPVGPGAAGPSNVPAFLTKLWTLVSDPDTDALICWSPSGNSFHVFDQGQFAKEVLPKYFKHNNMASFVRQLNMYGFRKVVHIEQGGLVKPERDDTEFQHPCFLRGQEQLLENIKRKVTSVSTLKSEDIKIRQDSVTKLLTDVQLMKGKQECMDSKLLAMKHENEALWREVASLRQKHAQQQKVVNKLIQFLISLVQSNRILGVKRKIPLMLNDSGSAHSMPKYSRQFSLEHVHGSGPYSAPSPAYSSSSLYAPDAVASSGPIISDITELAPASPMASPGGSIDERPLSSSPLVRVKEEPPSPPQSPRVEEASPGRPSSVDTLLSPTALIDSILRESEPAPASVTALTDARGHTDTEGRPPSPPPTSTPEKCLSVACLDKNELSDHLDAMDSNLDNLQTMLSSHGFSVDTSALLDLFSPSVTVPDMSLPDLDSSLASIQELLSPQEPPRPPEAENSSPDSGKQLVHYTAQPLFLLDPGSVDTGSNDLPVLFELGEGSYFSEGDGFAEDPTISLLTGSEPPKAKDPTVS
# Method in brief: as §1
# [13] = biological target: T8, SPIC (Homo sapiens, UniProt Q8N5J4 1-248); settings: protein: recombinant; tags: N-terminal GST; dsDNA, one strand shown
# T8 sequence: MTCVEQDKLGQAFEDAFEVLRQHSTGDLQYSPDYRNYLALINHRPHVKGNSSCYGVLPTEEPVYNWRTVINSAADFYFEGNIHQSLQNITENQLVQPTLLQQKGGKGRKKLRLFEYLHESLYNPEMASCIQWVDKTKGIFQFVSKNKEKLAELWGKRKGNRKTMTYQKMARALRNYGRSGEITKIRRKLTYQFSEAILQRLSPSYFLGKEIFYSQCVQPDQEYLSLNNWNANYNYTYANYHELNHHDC
# Method in brief: as §1
# [14] = biological target: ELF4 (Homo sapiens, UniProt Q99607 1-663); settings: protein: recombinant; tags: N-terminal GST; dsDNA, one strand shown
# Chain of ELF4 (Q99607 whole entry): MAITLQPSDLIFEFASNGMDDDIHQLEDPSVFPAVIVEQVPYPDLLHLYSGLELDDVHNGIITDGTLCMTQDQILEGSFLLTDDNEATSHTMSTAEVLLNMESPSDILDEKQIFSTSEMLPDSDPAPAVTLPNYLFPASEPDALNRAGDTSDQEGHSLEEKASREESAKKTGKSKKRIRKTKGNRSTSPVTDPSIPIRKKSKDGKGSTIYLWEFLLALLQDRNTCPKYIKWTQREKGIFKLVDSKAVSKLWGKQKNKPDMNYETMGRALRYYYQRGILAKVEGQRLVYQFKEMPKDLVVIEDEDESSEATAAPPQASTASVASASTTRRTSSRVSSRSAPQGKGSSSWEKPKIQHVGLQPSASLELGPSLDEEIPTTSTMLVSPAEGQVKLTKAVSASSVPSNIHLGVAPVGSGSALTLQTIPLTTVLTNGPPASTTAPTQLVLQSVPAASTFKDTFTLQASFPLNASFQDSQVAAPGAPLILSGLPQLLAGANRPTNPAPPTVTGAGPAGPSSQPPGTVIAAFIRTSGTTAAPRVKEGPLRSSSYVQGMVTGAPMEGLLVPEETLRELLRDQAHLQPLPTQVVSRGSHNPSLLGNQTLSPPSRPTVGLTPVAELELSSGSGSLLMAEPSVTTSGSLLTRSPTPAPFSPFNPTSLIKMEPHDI
# Method in brief: as §1
# [15] = biological target: T9, ELK4 (Homo sapiens, UniProt P28324-2 1-405); settings: protein: recombinant; tags: N-terminal GST; dsDNA, one strand shown
# T9 sequence: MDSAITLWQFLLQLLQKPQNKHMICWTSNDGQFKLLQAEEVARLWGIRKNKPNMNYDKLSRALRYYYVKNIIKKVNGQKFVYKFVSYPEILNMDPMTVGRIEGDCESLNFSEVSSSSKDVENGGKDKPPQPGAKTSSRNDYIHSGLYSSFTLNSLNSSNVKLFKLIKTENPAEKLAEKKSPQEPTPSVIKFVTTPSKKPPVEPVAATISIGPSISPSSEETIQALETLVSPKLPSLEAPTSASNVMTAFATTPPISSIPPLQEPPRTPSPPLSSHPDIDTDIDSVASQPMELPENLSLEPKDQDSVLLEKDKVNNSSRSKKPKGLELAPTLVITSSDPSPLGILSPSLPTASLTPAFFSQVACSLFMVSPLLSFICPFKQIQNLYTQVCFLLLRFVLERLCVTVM
# Method in brief: as §1
# [16] = biological target: T10, ETV2 (Homo sapiens, UniProt O00321 1-342); settings: protein: recombinant; tags: N-terminal GST; dsDNA, one strand shown
# T10 sequence: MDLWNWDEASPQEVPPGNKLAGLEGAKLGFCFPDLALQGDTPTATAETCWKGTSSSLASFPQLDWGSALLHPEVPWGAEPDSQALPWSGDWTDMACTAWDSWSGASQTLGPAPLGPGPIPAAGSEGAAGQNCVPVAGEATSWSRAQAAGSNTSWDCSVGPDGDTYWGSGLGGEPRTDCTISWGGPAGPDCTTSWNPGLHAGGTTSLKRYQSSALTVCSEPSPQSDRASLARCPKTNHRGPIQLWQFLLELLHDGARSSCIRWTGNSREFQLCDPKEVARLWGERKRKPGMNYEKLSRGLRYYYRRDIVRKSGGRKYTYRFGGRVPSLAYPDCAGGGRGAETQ
# Method in brief: as §1
# [17] = biological target: T11, ELF3 (Homo sapiens, UniProt P78545 1-371); settings: protein: recombinant; tags: N-terminal GST; dsDNA, one strand shown
# T11 sequence: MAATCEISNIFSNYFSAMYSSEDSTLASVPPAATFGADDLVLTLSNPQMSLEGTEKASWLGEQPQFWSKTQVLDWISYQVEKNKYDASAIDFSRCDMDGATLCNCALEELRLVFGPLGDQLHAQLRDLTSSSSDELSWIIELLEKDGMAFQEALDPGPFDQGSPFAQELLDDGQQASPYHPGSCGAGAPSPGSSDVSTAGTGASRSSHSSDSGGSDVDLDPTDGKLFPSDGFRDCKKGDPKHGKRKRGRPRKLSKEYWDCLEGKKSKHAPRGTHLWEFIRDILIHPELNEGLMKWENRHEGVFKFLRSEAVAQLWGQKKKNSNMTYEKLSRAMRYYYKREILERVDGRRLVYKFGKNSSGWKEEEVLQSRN
# Method in brief: as §1
# [18] = biological target: CRX (Homo sapiens, UniProt O43186 1-299); settings: protein: recombinant; tags: N-terminal GST; dsDNA, one strand shown
# Chain of CRX (O43186 whole entry): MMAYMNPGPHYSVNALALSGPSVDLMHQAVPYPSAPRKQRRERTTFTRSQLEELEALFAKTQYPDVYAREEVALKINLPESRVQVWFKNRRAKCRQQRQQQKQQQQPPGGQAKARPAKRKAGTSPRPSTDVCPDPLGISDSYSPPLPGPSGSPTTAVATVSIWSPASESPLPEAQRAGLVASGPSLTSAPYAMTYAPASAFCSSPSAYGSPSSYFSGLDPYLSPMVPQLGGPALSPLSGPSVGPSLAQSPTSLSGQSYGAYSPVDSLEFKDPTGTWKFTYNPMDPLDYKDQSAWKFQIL
# Method in brief: as §1
# [19] = biological target: ETV1 (Homo sapiens, UniProt P50549 1-477); settings: protein: recombinant; tags: N-terminal GST; dsDNA, one strand shown
# Chain of ETV1 (P50549 whole entry): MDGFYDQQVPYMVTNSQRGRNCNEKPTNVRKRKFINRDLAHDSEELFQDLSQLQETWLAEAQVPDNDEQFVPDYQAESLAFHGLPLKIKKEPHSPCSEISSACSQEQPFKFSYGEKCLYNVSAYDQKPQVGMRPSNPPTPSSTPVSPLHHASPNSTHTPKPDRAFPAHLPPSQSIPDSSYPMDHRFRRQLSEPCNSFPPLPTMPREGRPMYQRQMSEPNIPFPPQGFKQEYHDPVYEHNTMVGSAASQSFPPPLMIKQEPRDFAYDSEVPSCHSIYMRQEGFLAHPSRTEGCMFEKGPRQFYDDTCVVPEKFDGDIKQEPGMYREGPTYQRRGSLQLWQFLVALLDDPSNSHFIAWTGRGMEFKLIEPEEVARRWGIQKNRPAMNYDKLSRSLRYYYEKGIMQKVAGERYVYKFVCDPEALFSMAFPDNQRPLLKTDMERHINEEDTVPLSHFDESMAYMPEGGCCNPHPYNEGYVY
# Method in brief: as §1
sequence,measurement,setting,value
CTGTTC,binding signal,[1],"1.47 fold enrichment (6-mer frequency, TF over GST control)"
same,binding signal,[2],"1.42 fold enrichment (6-mer frequency, TF over GST control)"
same,binding signal,[3],"1.38 fold enrichment (6-mer frequency, TF over GST control)"
same,binding signal,[4],"1.39 fold enrichment (6-mer frequency, TF over GST control)"
same,binding signal,[5],"1.38 fold enrichment (6-mer frequency, TF over GST control)"
same,binding signal,[6],"1.47 fold enrichment (6-mer frequency, TF over GST control)"
same,binding signal,[7],"1.42 fold enrichment (6-mer frequency, TF over GST control)"
same,binding signal,[8],"1.39 fold enrichment (6-mer frequency, TF over GST control)"
same,binding signal,[9],"1.47 fold enrichment (6-mer frequency, TF over GST control)"
same,binding signal,[10],"1.33 fold enrichment (6-mer frequency, TF over GST control)"
same,binding signal,[11],"1.39 fold enrichment (6-mer frequency, TF over GST control)"
same,binding signal,[12],"1.38 fold enrichment (6-mer frequency, TF over GST control)"
same,binding signal,[13],"1.44 fold enrichment (6-mer frequency, TF over GST control)"
same,binding signal,[14],"1.42 fold enrichment (6-mer frequency, TF over GST control)"
same,binding signal,[15],"1.19 fold enrichment (6-mer frequency, TF over GST control)"
same,binding signal,[16],"1.38 fold enrichment (6-mer frequency, TF over GST control)"
same,binding signal,[17],"1.63 fold enrichment (6-mer frequency, TF over GST control)"
same,binding signal,[18],"1.07 fold enrichment (6-mer frequency, TF over GST control)"
same,binding signal,[19],"1.46 fold enrichment (6-mer frequency, TF over GST control)"
